How the values were obtained:
Assay in all cases: DAPPL (digital affinity profiling via proximity ligation, sequencing); 10 mM Tris-HCl pH 7.5, 50 mM NaCl, 1 mM DTT, 4% glycerol, room temperature, 30 min; GST-TFs on glutathione beads, 16-mer random dsDNA library, 0.1% formaldehyde crosslink after washing; high values mean tight binding
FLI1 = molecular target: T1, FLI1 (Homo sapiens, UniProt Q01543 1-452); settings: protein: recombinant; tags: N-terminal GST; dsDNA, one strand shown
T1 sequence: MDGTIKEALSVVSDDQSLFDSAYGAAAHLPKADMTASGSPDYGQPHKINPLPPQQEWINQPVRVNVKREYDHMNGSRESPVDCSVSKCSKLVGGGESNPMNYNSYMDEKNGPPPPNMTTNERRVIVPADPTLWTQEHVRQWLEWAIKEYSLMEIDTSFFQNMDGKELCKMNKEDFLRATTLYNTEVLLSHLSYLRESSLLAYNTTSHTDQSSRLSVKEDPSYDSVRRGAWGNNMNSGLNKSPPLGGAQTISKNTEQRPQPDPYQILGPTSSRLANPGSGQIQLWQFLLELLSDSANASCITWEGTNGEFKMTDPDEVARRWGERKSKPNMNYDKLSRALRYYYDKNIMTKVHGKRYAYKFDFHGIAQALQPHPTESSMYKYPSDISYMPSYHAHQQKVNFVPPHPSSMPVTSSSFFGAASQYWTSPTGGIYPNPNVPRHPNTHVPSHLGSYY
Procedure, shortened: (§1)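 Human transcription factors carrying a GST fusion were produced in yeast, bound to glutathione beads, tagged with DNA barcodes and pooled together with a tag-only sample. Each pool was held with 200 nmole of a random double-stranded 16-mer DNA library in Tris/NaCl/DTT/glycerol buffer for 30 min at room temperature, then washed, crosslinked in 0.1% formaldehyde, proximity-ligated with BsaI/T4 ligase (1 h, 37 °C), PCR-amplified and sequenced on an Illumina NextSeq500. Binding signal is the read frequency of each hexamer for a given factor divided by its frequency in the tag-only sample.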

ELK1 = molecular target: T2, ELK1 (Homo sapiens, UniProt P19419 1-428); settings: protein: recombinant; tags: N-terminal GST; dsDNA, one strand shown
T2 sequence: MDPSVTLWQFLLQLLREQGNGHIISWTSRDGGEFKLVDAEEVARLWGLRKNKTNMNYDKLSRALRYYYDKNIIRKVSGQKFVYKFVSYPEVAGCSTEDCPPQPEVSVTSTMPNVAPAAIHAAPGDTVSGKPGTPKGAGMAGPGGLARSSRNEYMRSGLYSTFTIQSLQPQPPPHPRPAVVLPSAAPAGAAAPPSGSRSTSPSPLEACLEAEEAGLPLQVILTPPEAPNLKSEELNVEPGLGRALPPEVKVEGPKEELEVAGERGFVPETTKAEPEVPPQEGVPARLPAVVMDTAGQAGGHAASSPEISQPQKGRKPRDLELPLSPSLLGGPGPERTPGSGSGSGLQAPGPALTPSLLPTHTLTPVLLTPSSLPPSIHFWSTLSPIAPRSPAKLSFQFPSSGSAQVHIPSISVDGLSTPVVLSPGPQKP
Procedure, shortened: as §1

GABPA = molecular target: T3, GABPA (Homo sapiens, UniProt Q06546 1-454); settings: protein: recombinant; tags: N-terminal GST; dsDNA, one strand shown
T3 sequence: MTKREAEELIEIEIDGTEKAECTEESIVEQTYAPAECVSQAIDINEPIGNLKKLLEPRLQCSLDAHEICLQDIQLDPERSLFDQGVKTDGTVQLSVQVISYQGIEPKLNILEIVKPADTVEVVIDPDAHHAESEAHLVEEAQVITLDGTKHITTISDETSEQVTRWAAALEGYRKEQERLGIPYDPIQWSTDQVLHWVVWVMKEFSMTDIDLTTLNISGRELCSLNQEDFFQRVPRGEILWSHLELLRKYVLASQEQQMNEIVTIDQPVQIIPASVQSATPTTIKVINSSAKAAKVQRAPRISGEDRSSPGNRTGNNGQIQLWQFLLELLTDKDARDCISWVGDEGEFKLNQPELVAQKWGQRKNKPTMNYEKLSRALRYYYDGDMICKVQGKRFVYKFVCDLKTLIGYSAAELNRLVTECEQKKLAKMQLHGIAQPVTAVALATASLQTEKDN
Procedure, shortened: as §1

ERG = molecular target: T4, ERG (Homo sapiens, UniProt P11308 1-479); settings: protein: recombinant; tags: N-terminal GST; dsDNA, one strand shown
T4 sequence: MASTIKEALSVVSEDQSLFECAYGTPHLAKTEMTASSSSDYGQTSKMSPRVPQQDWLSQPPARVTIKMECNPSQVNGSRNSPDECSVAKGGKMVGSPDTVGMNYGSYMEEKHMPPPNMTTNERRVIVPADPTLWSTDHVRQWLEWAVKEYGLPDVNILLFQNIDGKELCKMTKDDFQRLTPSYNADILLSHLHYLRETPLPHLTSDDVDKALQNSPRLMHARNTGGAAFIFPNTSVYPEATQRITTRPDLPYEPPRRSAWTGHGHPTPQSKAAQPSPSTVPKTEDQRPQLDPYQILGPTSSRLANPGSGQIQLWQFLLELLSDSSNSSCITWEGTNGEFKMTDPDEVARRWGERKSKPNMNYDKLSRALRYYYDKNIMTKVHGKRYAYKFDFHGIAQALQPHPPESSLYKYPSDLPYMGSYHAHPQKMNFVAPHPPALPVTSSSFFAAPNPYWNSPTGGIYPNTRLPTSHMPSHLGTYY
Procedure, shortened: as §1

ELF1 = ELF1 (Homo sapiens, UniProt P32519 1-619); settings: protein: recombinant; tags: N-terminal GST; dsDNA, one strand shown
Procedure, shortened: as §1

EHF = molecular target: T5, EHF (Homo sapiens, UniProt Q9NZC4 1-300); settings: protein: recombinant; tags: N-terminal GST; dsDNA, one strand shown
T5 sequence: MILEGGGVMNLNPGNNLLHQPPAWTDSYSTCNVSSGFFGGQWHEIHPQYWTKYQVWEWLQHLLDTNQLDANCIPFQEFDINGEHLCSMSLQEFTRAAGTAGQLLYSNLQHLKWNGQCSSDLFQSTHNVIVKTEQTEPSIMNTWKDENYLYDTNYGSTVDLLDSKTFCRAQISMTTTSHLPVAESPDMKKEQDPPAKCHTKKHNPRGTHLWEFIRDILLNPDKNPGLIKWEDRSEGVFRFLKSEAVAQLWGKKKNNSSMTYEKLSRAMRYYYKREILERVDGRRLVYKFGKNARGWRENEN
Procedure, shortened: as §1

SPI1 = SPI1 (Homo sapiens, UniProt P17947 1-270); settings: protein: recombinant; tags: N-terminal GST; dsDNA, one strand shown
Procedure, shortened: as §1

SPIB = SPIB (Homo sapiens, UniProt Q01892 1-262); settings: protein: recombinant; tags: N-terminal GST; dsDNA, one strand shown
Procedure, shortened: as §1

ELK3 = molecular target: T6, ELK3 (Homo sapiens, UniProt P41970 1-407); settings: protein: recombinant; tags: N-terminal GST; dsDNA, one strand shown
T6 sequence: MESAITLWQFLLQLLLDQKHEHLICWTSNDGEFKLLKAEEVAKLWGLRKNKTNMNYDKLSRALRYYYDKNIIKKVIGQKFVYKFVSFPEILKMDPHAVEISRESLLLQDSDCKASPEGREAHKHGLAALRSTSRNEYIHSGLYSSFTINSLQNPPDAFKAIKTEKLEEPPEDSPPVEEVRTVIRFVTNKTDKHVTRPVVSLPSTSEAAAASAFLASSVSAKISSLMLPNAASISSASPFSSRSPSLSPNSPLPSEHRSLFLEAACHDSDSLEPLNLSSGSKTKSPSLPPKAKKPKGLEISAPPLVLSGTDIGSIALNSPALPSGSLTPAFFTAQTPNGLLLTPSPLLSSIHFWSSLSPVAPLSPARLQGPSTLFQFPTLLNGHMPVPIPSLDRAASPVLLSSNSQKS
Procedure, shortened: as §1

FEV = molecular target: T7, FEV (Homo sapiens, UniProt Q99581 1-238); settings: protein: recombinant; tags: N-terminal GST; dsDNA, one strand shown
T7 sequence: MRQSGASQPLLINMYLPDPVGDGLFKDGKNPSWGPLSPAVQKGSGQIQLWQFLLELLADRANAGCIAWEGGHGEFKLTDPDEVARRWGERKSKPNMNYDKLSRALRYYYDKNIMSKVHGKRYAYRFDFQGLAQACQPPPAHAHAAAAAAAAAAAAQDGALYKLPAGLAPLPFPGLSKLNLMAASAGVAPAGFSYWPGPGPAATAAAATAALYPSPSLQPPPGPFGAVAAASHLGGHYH
Procedure, shortened: as §1

ETV5 = ETV5 (Homo sapiens, UniProt P41161 1-510); settings: protein: recombinant; tags: N-terminal GST; dsDNA, one strand shown
Procedure, shortened: as §1

HSF1 = HSF1 (Homo sapiens, UniProt Q00613 1-529); settings: protein: recombinant; tags: N-terminal GST; chain copies: 3; dsDNA, one strand shown
Procedure, shortened: as §1

SPIC = molecular target: T8, SPIC (Homo sapiens, UniProt Q8N5J4 1-248); settings: protein: recombinant; tags: N-terminal GST; dsDNA, one strand shown
T8 sequence: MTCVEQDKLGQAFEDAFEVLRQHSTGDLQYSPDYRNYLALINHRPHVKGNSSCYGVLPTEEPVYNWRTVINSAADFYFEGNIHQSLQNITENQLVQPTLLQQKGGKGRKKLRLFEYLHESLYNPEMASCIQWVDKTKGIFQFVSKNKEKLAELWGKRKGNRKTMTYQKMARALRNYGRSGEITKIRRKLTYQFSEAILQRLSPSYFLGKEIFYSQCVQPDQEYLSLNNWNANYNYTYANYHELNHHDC
Procedure, shortened: as §1

ELF4 = ELF4 (Homo sapiens, UniProt Q99607 1-663); settings: protein: recombinant; tags: N-terminal GST; dsDNA, one strand shown
Procedure, shortened: as §1

ELK4 = molecular target: T9, ELK4 (Homo sapiens, UniProt P28324-2 1-405); settings: protein: recombinant; tags: N-terminal GST; dsDNA, one strand shown
T9 sequence: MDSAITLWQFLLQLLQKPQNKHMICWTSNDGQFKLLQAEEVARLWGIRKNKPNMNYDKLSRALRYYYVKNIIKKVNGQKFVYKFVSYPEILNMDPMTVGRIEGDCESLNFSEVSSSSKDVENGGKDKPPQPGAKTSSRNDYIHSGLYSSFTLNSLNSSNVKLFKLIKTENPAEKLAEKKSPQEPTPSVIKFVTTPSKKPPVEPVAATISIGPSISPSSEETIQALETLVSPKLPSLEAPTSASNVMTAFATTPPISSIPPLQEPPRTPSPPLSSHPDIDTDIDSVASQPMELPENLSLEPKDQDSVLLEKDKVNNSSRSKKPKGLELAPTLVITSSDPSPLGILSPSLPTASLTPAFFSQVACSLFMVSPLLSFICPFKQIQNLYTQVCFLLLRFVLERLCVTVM
Procedure, shortened: as §1

ELF3 = molecular target: T10, ELF3 (Homo sapiens, UniProt P78545 1-371); settings: protein: recombinant; tags: N-terminal GST; dsDNA, one strand shown
T10 sequence: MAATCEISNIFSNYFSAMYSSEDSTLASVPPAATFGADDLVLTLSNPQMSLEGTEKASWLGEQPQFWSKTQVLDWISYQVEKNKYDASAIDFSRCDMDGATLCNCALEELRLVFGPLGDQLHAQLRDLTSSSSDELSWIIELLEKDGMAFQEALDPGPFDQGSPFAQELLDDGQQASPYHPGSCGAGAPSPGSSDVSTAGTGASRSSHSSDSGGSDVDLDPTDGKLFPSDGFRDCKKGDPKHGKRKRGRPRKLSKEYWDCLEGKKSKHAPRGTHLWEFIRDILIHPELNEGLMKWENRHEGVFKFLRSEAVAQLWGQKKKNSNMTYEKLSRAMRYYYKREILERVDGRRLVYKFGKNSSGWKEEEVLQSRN
Procedure, shortened: as §1

ETV1 = ETV1 (Homo sapiens, UniProt P50549 1-477); settings: protein: recombinant; tags: N-terminal GST; dsDNA, one strand shown
Procedure, shortened: as §1

Sequence of HSF1 (Q00613 whole entry): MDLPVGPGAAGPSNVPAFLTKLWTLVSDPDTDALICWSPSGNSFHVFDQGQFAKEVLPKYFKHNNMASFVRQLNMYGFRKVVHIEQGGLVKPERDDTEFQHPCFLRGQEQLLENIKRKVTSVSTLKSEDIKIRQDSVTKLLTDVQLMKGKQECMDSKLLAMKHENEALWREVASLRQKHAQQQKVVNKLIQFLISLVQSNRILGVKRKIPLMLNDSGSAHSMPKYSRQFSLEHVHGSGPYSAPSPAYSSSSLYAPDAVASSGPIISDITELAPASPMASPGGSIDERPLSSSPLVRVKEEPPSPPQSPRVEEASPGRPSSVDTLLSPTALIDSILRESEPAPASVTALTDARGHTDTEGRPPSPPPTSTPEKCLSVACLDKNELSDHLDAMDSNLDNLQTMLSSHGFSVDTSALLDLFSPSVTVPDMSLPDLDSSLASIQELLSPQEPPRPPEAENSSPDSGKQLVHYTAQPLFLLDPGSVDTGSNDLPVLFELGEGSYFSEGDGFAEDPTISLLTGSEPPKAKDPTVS
Sequence of ETV1 (P50549 whole entry): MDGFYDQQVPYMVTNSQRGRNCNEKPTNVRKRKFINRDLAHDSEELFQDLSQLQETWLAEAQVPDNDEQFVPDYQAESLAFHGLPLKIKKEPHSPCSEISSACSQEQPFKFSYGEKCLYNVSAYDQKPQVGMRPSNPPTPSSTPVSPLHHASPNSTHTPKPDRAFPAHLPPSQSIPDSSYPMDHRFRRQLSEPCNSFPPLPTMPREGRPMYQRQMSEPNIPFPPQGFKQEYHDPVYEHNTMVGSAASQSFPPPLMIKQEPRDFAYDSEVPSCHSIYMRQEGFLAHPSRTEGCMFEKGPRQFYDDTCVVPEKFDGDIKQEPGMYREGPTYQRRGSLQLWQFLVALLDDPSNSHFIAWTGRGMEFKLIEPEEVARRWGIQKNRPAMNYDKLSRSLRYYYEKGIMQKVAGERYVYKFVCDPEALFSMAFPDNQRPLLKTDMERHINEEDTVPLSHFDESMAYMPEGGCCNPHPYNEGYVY
Sequence of ELF1 (P32519 whole entry): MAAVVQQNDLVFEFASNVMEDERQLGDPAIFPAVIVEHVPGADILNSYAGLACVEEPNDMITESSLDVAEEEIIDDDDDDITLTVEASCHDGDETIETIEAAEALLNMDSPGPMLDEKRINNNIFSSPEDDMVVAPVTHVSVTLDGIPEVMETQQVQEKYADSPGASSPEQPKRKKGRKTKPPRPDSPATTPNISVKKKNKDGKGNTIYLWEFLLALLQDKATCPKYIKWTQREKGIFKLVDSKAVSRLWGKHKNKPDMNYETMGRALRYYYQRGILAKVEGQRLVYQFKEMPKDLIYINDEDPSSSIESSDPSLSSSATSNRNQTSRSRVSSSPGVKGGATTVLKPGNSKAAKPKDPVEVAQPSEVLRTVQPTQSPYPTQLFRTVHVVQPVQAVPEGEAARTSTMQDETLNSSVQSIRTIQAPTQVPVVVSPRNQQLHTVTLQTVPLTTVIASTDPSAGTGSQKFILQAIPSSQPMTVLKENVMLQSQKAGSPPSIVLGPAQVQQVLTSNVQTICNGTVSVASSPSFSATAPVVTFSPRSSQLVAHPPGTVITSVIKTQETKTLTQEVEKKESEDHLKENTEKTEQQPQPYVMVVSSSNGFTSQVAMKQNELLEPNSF
Sequence of ETV5 (P41161 whole entry): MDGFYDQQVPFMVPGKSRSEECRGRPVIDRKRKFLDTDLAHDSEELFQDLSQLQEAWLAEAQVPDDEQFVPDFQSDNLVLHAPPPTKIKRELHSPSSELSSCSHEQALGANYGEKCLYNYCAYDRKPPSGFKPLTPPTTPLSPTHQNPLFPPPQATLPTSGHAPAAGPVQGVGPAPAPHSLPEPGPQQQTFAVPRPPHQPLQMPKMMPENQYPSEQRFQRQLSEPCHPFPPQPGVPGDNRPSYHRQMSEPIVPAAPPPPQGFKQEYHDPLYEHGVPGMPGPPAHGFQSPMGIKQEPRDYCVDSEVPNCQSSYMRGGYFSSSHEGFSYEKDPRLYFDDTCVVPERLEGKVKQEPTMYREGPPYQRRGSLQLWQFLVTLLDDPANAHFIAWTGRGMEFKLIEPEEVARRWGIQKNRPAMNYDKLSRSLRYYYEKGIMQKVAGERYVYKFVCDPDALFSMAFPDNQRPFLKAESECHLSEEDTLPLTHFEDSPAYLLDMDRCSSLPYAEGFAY
Sequence of ELF4 (Q99607 whole entry): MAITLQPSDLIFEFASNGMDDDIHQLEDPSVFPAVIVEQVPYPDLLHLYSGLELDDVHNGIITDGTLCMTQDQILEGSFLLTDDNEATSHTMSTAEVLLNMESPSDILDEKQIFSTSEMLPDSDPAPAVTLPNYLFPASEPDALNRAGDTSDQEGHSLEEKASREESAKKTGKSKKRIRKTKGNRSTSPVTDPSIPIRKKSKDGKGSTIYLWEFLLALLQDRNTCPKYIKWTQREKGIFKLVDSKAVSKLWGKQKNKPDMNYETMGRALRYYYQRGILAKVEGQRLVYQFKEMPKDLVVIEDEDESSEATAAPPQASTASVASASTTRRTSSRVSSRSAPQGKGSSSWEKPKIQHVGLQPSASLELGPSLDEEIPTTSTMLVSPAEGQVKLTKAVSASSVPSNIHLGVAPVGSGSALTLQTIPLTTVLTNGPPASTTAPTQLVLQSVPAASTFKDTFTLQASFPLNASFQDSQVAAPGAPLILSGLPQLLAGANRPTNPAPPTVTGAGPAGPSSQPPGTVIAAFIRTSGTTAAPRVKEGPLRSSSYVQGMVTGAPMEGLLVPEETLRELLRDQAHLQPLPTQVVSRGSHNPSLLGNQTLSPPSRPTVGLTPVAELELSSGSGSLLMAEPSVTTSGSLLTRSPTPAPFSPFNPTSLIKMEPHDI
Sequence of SPIB (Q01892 whole entry): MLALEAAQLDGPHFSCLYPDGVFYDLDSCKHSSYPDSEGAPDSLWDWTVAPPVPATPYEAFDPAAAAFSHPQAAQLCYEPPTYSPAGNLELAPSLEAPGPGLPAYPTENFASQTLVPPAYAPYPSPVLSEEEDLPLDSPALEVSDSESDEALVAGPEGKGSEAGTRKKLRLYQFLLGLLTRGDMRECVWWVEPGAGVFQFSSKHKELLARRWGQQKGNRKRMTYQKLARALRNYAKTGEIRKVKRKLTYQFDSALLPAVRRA

Which binding signal (FLI1) does the source give for GTGCTA here?
Its binding signal is 1.11 fold enrichment (6-mer frequency, TF over GST control).

What about the binding signal (ELK1) of the same sequence?
Its binding signal is 1.09 fold enrichment (6-mer frequency, TF over GST control).

What about the binding signal (GABPA) of the same sequence?
The binding signal was 1.04 fold enrichment (6-mer frequency, TF over GST control).

And the binding signal (ERG)?
The binding signal was 1.09 fold enrichment (6-mer frequency, TF over GST control).

What about the binding signal (ELF1) of the same sequence?
Its binding signal is 1.12 fold enrichment (6-mer frequency, TF over GST control).

What about the binding signal (EHF) of the same sequence?
Its binding signal is 1.03 fold enrichment (6-mer frequency, TF over GST control).

And the binding signal (SPI1)?
The binding signal was 1.25 fold enrichment (6-mer frequency, TF over GST control).

And the binding signal (SPIB)?
Its binding signal is 1.1 fold enrichment (6-mer frequency, TF over GST control).

And the binding signal (ELK3)?
Its binding signal is 1.14 fold enrichment (6-mer frequency, TF over GST control).

What about the binding signal (FEV) of the same sequence?
Its binding signal is 1.11 fold enrichment (6-mer frequency, TF over GST control).

And the binding signal (ETV5)?
Its binding signal is 1.16 fold enrichment (6-mer frequency, TF over GST control).

What about the binding signal (HSF1) of the same sequence?
The binding signal was 1.07 fold enrichment (6-mer frequency, TF over GST control).

What about the binding signal (SPIC) of the same sequence?
The binding signal was 1.17 fold enrichment (6-mer frequency, TF over GST control).

And the binding signal (ELF4)?
Its binding signal is 1.07 fold enrichment (6-mer frequency, TF over GST control).

What about the binding signal (ELK4) of the same sequence?
Its binding signal is 1.08 fold enrichment (6-mer frequency, TF over GST control).

And the binding signal (ELF3)?
Its binding signal is 1.12 fold enrichment (6-mer frequency, TF over GST control).

What about the binding signal (ETV1) of the same sequence?
The binding signal was 1.1 fold enrichment (6-mer frequency, TF over GST control).

From paper PMC7862700, “An all-to-all approach to the identification of sequence-specific readers for epigenetic DNA modifications on cytosine”
